ALDH1A1 inh: inhibitors of human aldehyde dehydrogenase 1A1. AID 1030. P00352. 220,000 compounds, 7.3% hits. Purified ALDH1A1, NADH fluorescence, propionaldehyde substrate. Potency, µM (doses to about 75.3 µM), for the others: top-dose activity, negative = inhibition, hits mostly inhibitors; active = well fitted inhibition curve with a large enough effect, not every such curve was filed as active; inconclusive = small, poorly fitted or top-dose-only effect, or another doubt; inactive = no such curve, though single readings can be large or run the other way;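 note: potency is the fitted concentration of half-maximal effect; plate controls were no enzyme wells and a reference inhibitor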
CBFb RUNX1 block: blocks binding between human CBF-beta and RUNX1; Q01196+Q13951; AlphaScreen CBFb-His/RUNX1-biotin binding, biochemical; Potency, µM (titrated, usually from 59.8 µM), inactives show at the top dose activity, negative = inhibition, actives largely listed as inhibitors; 230,000 tested, under 10 active; AID 1477; note: % of control where 0% means no effect
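AlphaScreen binding: CBFb-His and RUNX1-biotin (30 nM each) preincubated 20 min, compound added for 15 min, then nickel and streptavidin beads for 90 min, all at room temperature. Disruption of the interaction by any mechanism counts as activity.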
HPGD block: HPGD (human) dehydrogenase inhibition | P15428 | purified HPGD, NADH fluorescence kinetic, PGE2 substrate | Potency, µM, for inactives: at the highest dose activity change, negative = inhibition, usual class: inhibitors | 150,000 compounds, 4.3% hits | AID 894; active = well fitted inhibition curve with a large enough effect, not every such curve was filed as active; inconclusive = small, poorly fitted or top-dose-only effect, or another doubt; inactive = no such curve, though single readings can be large or run the other way; note: potency is the fitted concentration of half-maximal effect; % is set by controls: 0 for no effect and ±100 for the full control effect
Target sequence (P15428 whole entry, looked up): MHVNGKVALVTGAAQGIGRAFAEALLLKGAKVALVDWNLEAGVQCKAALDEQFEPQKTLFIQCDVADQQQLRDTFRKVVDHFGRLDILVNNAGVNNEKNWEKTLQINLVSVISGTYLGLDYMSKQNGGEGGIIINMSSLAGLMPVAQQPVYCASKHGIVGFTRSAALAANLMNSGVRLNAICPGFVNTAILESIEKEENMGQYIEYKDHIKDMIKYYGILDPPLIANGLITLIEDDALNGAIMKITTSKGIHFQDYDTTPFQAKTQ
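NADH formation kinetics: reaction with 30 uM PGE2 and 1 mM NAD+ (final), 20 nM enzyme, Tris-HCl pH 8 with Tween 20, after 15 min compound preincubation at room temperature. Fluorescence change, last versus first of five reads.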
PNC assembly inh: blocks assembly of the perinucleolar compartment. PC3M PTB-GFP, PNC prevalence imaging, 16 h; hits give low values. AID 2417. activity change (PNC), negative = inhibition, % at 10 µM. 140,000 compounds, 3.1% hits;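 active = readout at or below -70, meaning at least 70% loss of cells showing the perinucleolar compartment, a nuclear body marking cancer cells; inconclusive = readout between -30 and a set limit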;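 note: plate controls were DMSO wells for no effect and camptothecin positive control wells for full effect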
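Compounds are pinned in duplicate onto adhered PC3M cells stably expressing GFP-tagged PTB and incubated 16 h at 37 C. Cells are then fixed, nuclei stained with Hoechst, and PNC-positive cells counted.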
HTT ATP protect: cytoprotection in Huntington HTT-Q103 PC12 cell model | Potency, µM (titrated, usually from 56.4 µM), for the others: cytoprotection (ATP increase), usual class: activators | PC12 HTT-Q103 induced, cytoprotection, ATP luminescence, 40 h | 230,000 compounds, 0.14% hits; note: potency is the fitted concentration of half-maximal effect; % of control where 0% means no effect; nearly all actives have a fitted effect of over 45% in size
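Compounds added alongside 100 nM tebufenozide, which induces toxic Q103 huntingtin exon 1-GFP in stable PC12 cells; surviving cells quantified by luminescent ATP measurement. Medium: phenol red-free DMEM, 5% equine and 5% calf serum.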
HTT aggregate: inhibitors of mutant huntingtin aggregate formation in PC12 cells; Potency, µM (highest dose often 46.1 µM), without a hit: top-dose activity change, negative = inhibition, usual class: inhibitors; 220,000 compounds, 1.1% hits; PC12 HttQ103-GFP aggregates, Acumen cytometry, 40 h; note: potency is the fitted concentration of half-maximal effect; % is set by controls: 0 for no effect and ±100 for the full control effect; nearly all actives have a fitted effect of over 60% in size
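PC12 cells stably carrying ecdysone-inducible HTT exon 1 Q103–GFP were induced with tebufenozide (100 nM final) and treated with library compounds in titration. GFP aggregates in lysates were counted by laser scanning cytometry.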
The depositor's hits bear a star; u = inconclusive; x = not tested or not shown; ! = not active in a repeat; [ ] = remark or other dose. Hits are enriched below; roughly 11% of the tested compounds scored in any of these assays. Unless noted, calls come from the whole dose curve; as a rule, active = well fitted curve in the direction sought with a large enough effect; inconclusive = small, poorly fitted or top-dose-only effect, or another doubt; inactive = no such curve, though single readings can be large; an effect the other way counts as inactive or inconclusive.

SMILES	ALDH1A1 inh	CBFb RUNX1 block	HPGD block	PNC assembly inh	HTT ATP protect	HTT aggregate
CC1(C)CCC[C@]2(C)C3CC(=O)O[C@@]3(C)CC[C@H]12 (stereo partly drawn)	20µM*	10%[21.7 µM]	-1%	x	12%[1.9 µM]	x
O=C(CN1C(=O)/C(=C\c2ccccc2Cl)Oc2ccccc21)NCc1cccnc1	4µM*	u	x	x	-22%	0%
NC(=O)c1sc2nc3c(c(-c4ccc(Cl)cc4)c2c1N)CCCC3	u	20%	-14%	u	u	-3%
O=C1S/C(=C\C=C\c2ccco2)C(=O)N1c1ccccc1	20µM*	u	-9%	43	8%[10 µM]	u
Fc1ccccc1-n1cn[nH]c1=S	-15%	-5%	x	x	x	27%
CCOC(=O)c1ccc(NC(=O)CSCc2ccco2)cc1	2.2µM*	-5%	-27%	11	18%[10 µM]	-8%
Cn1c(=O)c2c(nc(N3CCNCC3)n2Cc2ccccc2Cl)n(C)c1=O	-6%	-3%	x	x	-11%[10 µM]	-5%[9.22 µM]
O=C(N/N=C/c1ccccc1Cl)c1n[nH]c2c1CCCC2	4%	-2%	-16%	37	-13%[10 µM]	13µM*
CCOC(=O)N1CCN(S(=O)(=O)c2ccc3c(c2)oc(=O)n3C)CC1	-1%	1%	2%	-80*	-13%	-11%
COc1ccc(Oc2ncc3nc(C)c(=O)n(-c4ccc(OC)cc4)c3n2)cc1	u	x	-22%	x	-8%	x
COc1ccc(C2=Nn3c(nnc3-c3ccc(OC)cc3OC)SC2)cc1	x	3%	x	x	x	x
Cc1cc(SCC(=O)c2cccs2)nc2ccccc12	u	-4%	4.5µM*	u	-9%[10 µM]	u
CCOc1cc(C)c(Cl)cc1S(=O)(=O)NCc1ccco1	0%	6%	-12%	52	9%	8%
O=C(N/N=C/C1CC2CCC1C2)c1c[nH]c2ccccc12 (stereo not drawn)	14µM*	-1%	x	x	5%[10 µM]	6%[9.22 µM]
O=S(=O)(c1cccc(NC(=S)N2CCN(c3cccc(Cl)c3)CC2)c1)C(F)F	u	6%	-9%	56	1%[10 µM]	u
CCN(CC)CC(=O)Nc1c(C)cc(C(C)(C)C)cc1C	0%	-4%	25µM*	u	-8%	-15%
CCOC(=O)C1CCCN(C(=O)C(C)Oc2ccc(Cl)cc2Cl)C1 (stereo not drawn)	9%	9%	-7%	13	8%[0.074 µM]	11%
C=CCNc1ncnc2c1cnn2-c1ccc(C)cc1C	0%	8%	14µM*	6	-5%[10 µM]	-27%
COc1ccc2[nH]c3ccccc3c2c1	u	1%	u	17	-6%	-6%
CC(=O)c1cccc(NC(=S)NC(=O)c2ccccc2)c1	u	-6%	u	34	-10%[10 µM]	-1%
NCCCC[C@H](NC(=O)[C@@H]1CCCN1C(=O)[C@H](CO)NC(=O)[C@H](CC(=O)O)NC(=O)CNC(=O)[C@H](CCCN=C(N)N)NC(=O)CN)C(=O)O	x	6%	x	x	x	x
COC(=O)c1cccc(NC(=O)CN2CCN(Cc3ccccc3)CC2)c1	25µM*	4%	3%	-22	1%[0.074 µM]	-27%
Cc1cc(C)c2oc(C(=O)Nc3ccc(S(=O)(=O)Nc4nccs4)cc3)cc(=O)c2c1	x	-1%	x	x	2%[10 µM]	-17%[9.22 µM]
Cc1ccc(C)c(Cn2cnc3c(cnn3C(C)(C)C)c2=O)c1	u	11%	22µM*	-1	-15%	-21%
O=C(O)CCC(=O)Nc1ccc(OCC(=O)O)cc1	7%	3%	-11%	0	-12%	-13%
SMILES	ALDH1A1 inh	CBFb RUNX1 block	HPGD block	PNC assembly inh	HTT ATP protect	HTT aggregate
O=C(Cc1cccs1)NCc1cccs1	u	-6%	16µM*	u	-1%[0.074 µM]	-5%
C=CCNC(=S)NNC(=O)c1ccc(OC(C)C)cc1	u	8%	-16%	-91*	-4%[10 µM]	u
O=C(Nc1nc(-c2cccc([N+](=O)[O-])c2)cs1)C(c1ccccc1)c1ccccc1	u	u	-8%	7	4%[10 µM]	16µM*
COc1ccc(C(=O)NCC(=O)N=Nc2c(O)n(Cc3ccccc3)c3ccccc23)cc1OC	18µM*	-20%	-6%	-17	17%[1.9 µM]	u
CCn1c(=O)c(C(=O)NCCc2ccccc2)c(O)c2ccccc21	0%	27%	-9%	u	-3%[10 µM]	u
CN1CCN(C(=S)NC(=O)c2ccc(Br)cc2)CC1	x	4%	x	x	21%[10 µM]	8%[9.22 µM]
Cc1cnc(C(=O)Nc2cccc(-c3nnc4n3CCCCC4)c2)cn1	-1%	2%	13µM*	31	-12%[10 µM]	-13%
O=C(CN1CCN(c2ncc(C(F)(F)F)cc2Cl)CC1)N1CCN(c2ncc(C(F)(F)F)cc2Cl)CC1	4µM*	-1%	-26%	42	u	-28%
CC(C)Oc1ccc(C(=O)NCc2cccs2)cc1	3%	0%	u	18	-31%	-5%
CCOC(=O)C1=C(C)NC(=O)NC1c1ccco1 (stereo not drawn)	0%	-14%	-13%	u	-1%	-15%
CCCOc1cccc(C2/C(=C(/O)c3ccc(OC)cc3)C(=O)C(=O)N2CCN(C)C)c1 (stereo not drawn)	16µM*	0%	-8%	24	7%[0.074 µM]	-21%
O=C(N/N=C/C1C(c2ccccc2)C1(Cl)Cl)c1cccc(Cl)c1 (stereo not drawn)	7.1µM*	3%	-20%	4	-40%[10 µM]	-3%
O=C(COc1cc(O)c2c(=O)c3ccccc3oc2c1)OCc1ccccc1	x	2%	x	x	12%[10 µM]	-12%[9.22 µM]
Cc1cc([N+](=O)[O-])ccc1N=Nc1c(N)[nH]n(-c2ccccc2)c1=O	u	-16%	x	x	x	-4%
COc1ccc(C2/C=C\CN(C(=O)c3ccccc3)C(C)C(=O)N2Cc2ccc(F)cc2)cc1 (stereo not drawn)	x	6%	x	x	x	x
CC(C)N(CCNC(=O)c1ccc(Cc2nc3ccccc3[nH]2)cc1)C(C)C	u	x	-9%	x	x	x

Screening data deposited in PubChem by National Center for Advancing Translational Sciences (NCATS).
